The record followed here is PubChem BioAssay (NCATS).

The target of assay [1] is Pyruvate kinase PKM (Homo sapiens) (UniProt P14618). Put plainly: qHTS Assay for Activators of Human Muscle Pyruvate Kinase (AID 954; active = well fitted curve in the direction sought with a large enough effect, not every such curve was filed as active). The procedure, abridged: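 A coupled luminescent readout tracked ATP made from ADP by purified PKM2. Final conditions included 0.1 nM enzyme, PEP and ADP at 0.5 and 0.1 mM, pH 7.2 imidazole buffer with BSA, and a one-hour room-temperature reaction.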

The target in assay [2] is Alpha-galactosidase (Coffea arabica) (UniProt Q42656). Put plainly: Counterscreen for Glucocerebrosidase Inhibitors: qHTS Assay for Coffee Bean alpha-Galactosidase at pH 4.5 (AID 957). Also: series mostly up to about 77 µM. The gist of the method:
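Fluorogenic qHTS at pH 4.5 (citrate buffer with Tween-20): 2 nM enzyme, 80 uM 4-MU-alpha-galactoside substrate, compound titrated 0.7 nM to 77 uM, 20 min room temperature. Glycine/NaOH stop; 4-MU read Ex 365/Em 440; Hill-equation AC50 against no-enzyme and enzyme controls.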

Assay [3] is described as follows: MultiTox-Fluor Cytotoxicity Assay - LYMP1-001 - Live Cells (AID 947).
The nature of assay [4]: Cell Viability - LYMP1-002 - Assay at 16 hr (AID 948). The procedure, abridged:
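In this qHTS, lymphoblastoid LYMP1-002 cells (human) receive compounds for 16 hr at 37 C. Viability is taken from CellTiter-Glo ATP luminescence, and AC50 derives from standard Hill fits.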

The nature of assay [5]: MultiTox-Fluor Cytotoxicity Assay - LYMP1-002 - Live Cells (AID 955).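 Also: cells exposed to compound for 16 hours.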 The procedure, abridged: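 After 16 h compound exposure at 37 C, live LYMP1-002 lymphoblastoid cells (2500/well) were quantified by cleavage of cell-permeant GF-AFC substrate, read at 405/510 nm after 60 min. Concentration-response fitted with Hill equation for AC50.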
Assay [6] is described as follows: MultiTox-Fluor Cytotoxicity Assay - LYMP1-002 - Dead Cells (AID 960). Also: nearly all actives have a fitted effect of over 60% in size. The gist of the method: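 Dead-cell fluorescence (Ex/Em 485/520) after 16 h compound exposure at 37 C of LYMP1-002 lymphoblastoid cells in complete medium; AC50 by Hill equation, with data scaled between DMSO and 15 uM tetraoctylammonium bromide.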
Assay [7] in a line: MultiTox-Fluor Cytotoxicity Assay - LYMP1-003 - Dead Cells (AID 961). Also: nearly all actives have a fitted effect of over 70% in size. The gist of the method:
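Human lymphoblastoid LYMP1-003 cells (2500/well) were treated with compounds for 16 hr at 37 C in complete medium. Dead-cell protease release was read by bis-AAF-R110 fluorescence (Ex/Em 485/520). AC50 came from Hill fits, normalized to DMSO and 15 uM tetraoctylammonium bromide.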

The nature of assay [8]: MultiTox-Fluor Cytotoxicity Assay - LYMP1-003 - Live Cells (AID 962).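 Also: cells exposed to compound for 16 hours at 37 °C; cytotoxic hits lower the live-cell protease signal.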 The gist of the method: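 Live-cell protease activity (GF-AFC substrate, 405/510 nm, 60 min at room temperature) after 16 h, 37 C compound exposure of human lymphoblastoid LYMP1-003 cells; concentration-response fitted to the Hill equation for AC50.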
Assay [9] can be described thus: Cell Viability - LYMP1-003 - Assay at 24 hr (AID 963). The procedure, abridged: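 Concentration-response qHTS: ATP loss measured by CellTiter-Glo luminescence after 24 h compound exposure at 37 C. Cells were LYMP1-003 human lymphoblastoid, 2500 per well. AC50 derived via standard Hill equation modeling.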
Assay [10] in a line: Cell Viability - LYMP1-003 - Assay at 40 hr (AID 964). Also: series mostly up to about 92 µM; nearly all actives have a fitted effect of over 60% in size. The procedure, abridged:
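Viability is taken as cellular ATP, read by CellTiter-Glo luminescence after 40 h of compound exposure at 37 C. Cells: human lymphoblastoid line LYMP1-003 at 2500/well; AC50 values derived by Hill-equation fitting of concentration-response data.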

The nature of assay [11]: Cell Viability - LYMP2-003 (AID 965).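 Also: cells exposed to compounds for 24 h before reading; nearly all actives have a fitted effect of over 50% in size.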 The procedure, abridged:
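qHTS, human lymphoblastoid line, 2500 cells/well, complete medium. 24 h drug, 37 C. ATP-based luminescent readout; Hill-fit AC50.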

The nature of assay [12]: Cell Viability - LYMP2-004 (AID 966). Also: nearly all actives have a fitted effect of over 65% in size. The gist of the method: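 AC50 values come from Hill modelling of concentration-dependent loss of intracellular ATP, measured by CellTiter-Glo luminescence. Human LYMP2-004 lymphoblastoid cells (2500/well) were exposed to compound for 24 h at 37 C.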
Assay [13] is described as follows: Cell Viability - LYMP2-005 (AID 967). Also: series mostly up to about 92 µM. The gist of the method: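 Luciferase-based ATP quantitation served as the viability measure in human lymphoblastoid LYMP2-005 cells exposed to test compounds for 24 h at 37 C in complete culture medium. Potency (AC50) was obtained by fitting concentration-response curves with the Hill equation.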
The nature of assay [14]: Cell Viability - LYMP2-009 (AID 968). Also: series mostly up to about 92 µM; nearly all actives have a fitted effect of over 55% in size.
A short description of assay [15]: Cell Viability - LYMP2-011 (AID 969). Also: nearly all actives have a fitted effect of over 60% in size. The gist of the method:
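Cytotoxicity qHTS with ATP content as read-out: lymphoblastoid cells (2500/well) exposed to compound for 24 h at 37 C, then luciferase luminescence measured. Concentration-response data fitted with the standard Hill equation to give AC50.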

Assay [16] can be described thus: Cell Viability - LYMP2-013 (AID 970). Also: series mostly up to about 92 µM; nearly all actives have a fitted effect of over 55% in size. The gist of the method:
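qHTS cytotoxicity: ATP-dependent luminescence (CellTiter-Glo, 30 min room temperature) read after 24 h compound exposure at 37 C of 2500 LYMP2-013 lymphoblastoid cells per well. Concentration-response fitted with Hill equation to give AC50.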

Assay [17] is described as follows: Cell Viability - LYMP2-015 (AID 971). Also: nearly all actives have a fitted effect of over 55% in size. The gist of the method:
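Cytotoxicity readout: decrease in intracellular ATP (CellTiter-Glo luminescence) in 2500 LYMP2-015 lymphoblastoid cells/well after 24 h compound exposure at 37 C. Concentration-response data fitted with the standard Hill equation to give AC50.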

Assay [18] in a line: Cell Viability - LYMP2-017 (AID 972). Also: series mostly up to about 92 µM; nearly all actives have a fitted effect of over 55% in size. The procedure, abridged: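 CellTiter-Glo luminescence (cellular ATP, 30 min RT) measured cytotoxicity after 24 hr compound treatment at 37 C. Cells were a human lymphoblastoid line, LYMP2-017, plated at 2500/well and incubated 5 hr first; concentration-response fitted with Hill equation for AC50.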
Assay [19] is described as follows: Cell Viability - LYMP2-019 (AID 973). Also: nearly all actives have a fitted effect of over 55% in size. The gist of the method:
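AC50 values come from Hill-equation fits of luminescent intracellular ATP (CellTiter-Glo, 30 min, room temperature) following 24 h compound exposure at 37 C. Cells: LYMP2-019 lymphoblastoid line, 2500 per well, in complete culture medium.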

Assay [20] deals with Pyruvate kinase (Leishmania mexicana) (UniProt Q27686). Put plainly: qHTS Validation Assay for Activators of Leishmania Mexicana Pyruvate Kinase (AID 959). Particulars: purified L. mexicana pyruvate kinase, enzyme activity. The gist of the method:
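Pyruvate kinase activity of E451W LmPYK (0.2 nM) was followed as ATP output after 1 h at room temperature with 0.5 mM PEP and 0.1 mM ADP, detected by PKLight luminescence.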

Inconclusive results are not listed. Calls of active or inactive are those of the source. Unless noted, calls follow the shape of the dose curve; as a rule, active = well fitted curve in the direction sought with a large enough effect; inconclusive = small, poorly fitted or top-dose-only effect, or another doubt; inactive = no such curve, though single readings can be large; an effect the other way counts as inactive or inconclusive.

Pyruvate kinase PKM (Homo sapiens), sequence (P14618 whole entry, looked up): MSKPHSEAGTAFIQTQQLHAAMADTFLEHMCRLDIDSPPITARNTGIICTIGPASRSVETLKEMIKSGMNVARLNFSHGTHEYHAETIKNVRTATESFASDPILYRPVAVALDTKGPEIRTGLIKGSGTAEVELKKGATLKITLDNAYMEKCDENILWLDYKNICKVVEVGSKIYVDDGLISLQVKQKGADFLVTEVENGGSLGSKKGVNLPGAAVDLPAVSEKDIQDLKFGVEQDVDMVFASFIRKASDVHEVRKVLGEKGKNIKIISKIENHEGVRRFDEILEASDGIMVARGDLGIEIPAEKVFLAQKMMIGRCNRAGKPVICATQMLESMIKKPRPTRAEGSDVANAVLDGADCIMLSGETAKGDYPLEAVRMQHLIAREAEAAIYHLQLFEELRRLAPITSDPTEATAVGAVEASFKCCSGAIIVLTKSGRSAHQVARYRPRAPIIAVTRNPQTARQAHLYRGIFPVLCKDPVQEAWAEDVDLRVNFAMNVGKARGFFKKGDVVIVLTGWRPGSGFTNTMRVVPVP
Alpha-galactosidase (Coffea arabica), sequence (Q42656 whole entry, looked up): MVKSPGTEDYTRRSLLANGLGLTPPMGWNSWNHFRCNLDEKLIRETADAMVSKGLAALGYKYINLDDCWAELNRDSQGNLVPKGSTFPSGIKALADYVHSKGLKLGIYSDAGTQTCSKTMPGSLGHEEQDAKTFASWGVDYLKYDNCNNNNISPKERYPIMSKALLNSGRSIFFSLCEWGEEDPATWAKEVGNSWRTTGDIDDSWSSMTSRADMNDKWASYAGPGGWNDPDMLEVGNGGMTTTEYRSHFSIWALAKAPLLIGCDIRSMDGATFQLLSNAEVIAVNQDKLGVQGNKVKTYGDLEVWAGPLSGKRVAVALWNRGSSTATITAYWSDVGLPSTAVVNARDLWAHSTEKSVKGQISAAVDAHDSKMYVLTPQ
Pyruvate kinase (Leishmania mexicana), sequence (Q27686 2-499 E452W): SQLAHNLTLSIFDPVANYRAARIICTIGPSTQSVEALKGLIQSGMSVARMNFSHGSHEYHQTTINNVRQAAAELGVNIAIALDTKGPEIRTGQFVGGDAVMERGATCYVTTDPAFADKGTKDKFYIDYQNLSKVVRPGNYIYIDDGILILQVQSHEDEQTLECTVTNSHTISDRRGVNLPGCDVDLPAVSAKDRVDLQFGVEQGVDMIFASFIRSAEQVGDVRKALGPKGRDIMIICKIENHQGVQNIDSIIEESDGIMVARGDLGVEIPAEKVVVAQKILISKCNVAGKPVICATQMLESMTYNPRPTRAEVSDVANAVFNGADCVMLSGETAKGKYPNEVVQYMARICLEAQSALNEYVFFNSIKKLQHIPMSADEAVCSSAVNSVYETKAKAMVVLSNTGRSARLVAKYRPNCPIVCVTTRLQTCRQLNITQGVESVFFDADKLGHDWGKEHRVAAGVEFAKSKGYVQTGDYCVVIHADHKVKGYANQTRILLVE

Consider `Clc1cccc(N2CCNCC2)c1`, for which the call in [1] and in assay [2] was inactive.
Regarding `c1ccc2c(c1)Nc1ccccc1S2`, the result in assay [3], in [4] and in [9] was inactive. In addition, the Potency entry in [5], in assay [6], in [7], in [8], in assay [10] and in assay [11] was “inactive” in each case. Further, the Potency result in [12], in assay [13], in assay [14], in [15], in assay [16] and in assay [17] was “inactive” in each case. The Potency entry in assay [18] and in assay [19] was “inactive” in each case.
As to `Oc1ccccc1-c1ccccc1`, the compound was classed as inactive in [3], in assay [4] and in [9]. Also, the Potency entry in assay [5], in assay [6], in assay [7], in assay [8], in assay [10] and in assay [11] was “inactive” each time. For the same compound, the Potency result in [12], in [13], in [14], in [15], in [16] and in assay [17] was “inactive” throughout. Further, the Potency entry in assay [18] and in assay [19] was “inactive” in each case.
With `c1ccc(C2CC2)c(OCC2=NCCN2)c1`, in [1], the result was inactive.
As to `CC(=O)[C@H]1CC[C@H]2[C@@H]3CC[C@H]4C[C@H](O)CC[C@]4(C)[C@H]3C(=O)C[C@]12C`, the result in assay [1] and in [2] was inactive.
As to `CNCC(O)c1ccc(O)cc1` (stereo not drawn), the call in assay [3], in assay [4], in assay [1], in assay [2] and in assay [9] was inactive. The Potency entry in assay [5], in assay [7], in assay [8], in [10], in [11] and in assay [12] was “inactive” in each case. Further, the Potency entry in assay [13], in assay [14], in assay [15], in [16], in [17] and in [18] was “inactive” in each case. The Potency result in assay [19] is “inactive”.
As for `NCC(CC(=O)O)c1ccc(Cl)cc1` (stereo not drawn), the compound was classed as inactive in assay [1] and in assay [2].
For the compound `CN1C[C@H](CNC(=O)OCc2ccccc2)C[C@@H]2c3cccc4c3c(cn4C)C[C@H]21`, the call in assay [1] and in assay [2] was inactive. Moreover, the Potency in assay [20] is 12.6 µM (active).
On to `CCCN1CCC[C@@H]2Cc3nc(N)ncc3C[C@H]21`, for which the compound was called inactive in assay [1] and in assay [2].
With `Cc1ncc(CNC(=O)N(CCCl)N=O)c(N)n1`, in assay [1], the result was inactive.
With `CCCN1CCC[C@@H]2Cc3[nH]ncc3C[C@H]21`, the result in [1] and in [2] was inactive.
For the compound `COc1ccccc1N1CCNCC1`, in [1], the result was inactive.
`CCCC(C)(COC(N)=O)COC(=O)NC(C)C` (stereo not drawn): the result in [4], in [1] and in [9] was inactive. Also, the Potency entry in assay [5], in assay [6], in assay [7], in assay [8], in [10] and in assay [11] was “inactive” in each case. For the same compound, the Potency result in [12], in [13], in assay [14], in assay [15], in assay [16] and in assay [17] was “inactive” throughout. Moreover, the Potency entry in assay [18] and in assay [19] was “inactive” each time.
`Cc1ccc(S(=O)(=O)N[C@@H](CCCCN)C(=O)CCl)cc1`: in assay [1], the call was inactive.
Consider `O=c1[nH]c2ccccc2n1C1CCN(CCCC(c2ccc(F)cc2)c2ccc(F)cc2)CC1`, for which the result in assay [1] and in assay [2] was inactive.
For the compound `N#CC(C#N)=Cc1ccc(O)c(O)c1`, the result in [1] and in assay [2] was inactive.
Regarding `C[C@]12C/C(=C/O)C(=O)C[C@@H]1CC[C@@H]1[C@@H]2CC[C@@]2(C)[C@H]1CC[C@]2(C)O`, the compound was called inactive in assay [4] and in assay [9]. Also, the Potency result in assay [8] and in [13] was “inactive” in each case.
As to `NCC(O)c1ccc(O)cc1` (stereo not drawn), the outcome in [3], in [4] and in assay [9] was inactive. Besides, the Potency entry in assay [5], in [6], in [7], in [8], in [10] and in assay [11] was “inactive” each time. For the same compound, the Potency entry in assay [12], in assay [13], in assay [14], in [15], in [16] and in [17] was “inactive” each time. Besides, the Potency entry in assay [18] and in assay [19] was “inactive” throughout.
Regarding `CCOP(=S)(OCC)Oc1cc(C)nc(C(C)C)n1`, the call in assay [3], in assay [4] and in assay [9] was inactive. In addition, the Potency entry in assay [5], in assay [6], in assay [7], in [8], in [10] and in assay [11] was “inactive” in each case. The Potency result in assay [12], in assay [13], in assay [14], in assay [15], in assay [16] and in assay [17] was “inactive” throughout. Moreover, the Potency result in [18] and in [19] was “inactive” each time.
